# Test results reported in the supplement of paper PMC10127200.
# Where a name gives a salt, the structure may show the parent alone.
# Legend:
# Test in all cases: Euclidean distance of Cell Painting phenotypic profile (signed KS, 77 features) to DMSO centroid (dimensionless distance); 5 or 10 uM (library dependent); higher = stronger phenotypic change vs DMSO (phenoactivity)
# Conditions in all cases: 48 h
# 786-O = tested on: 786-O
# How it was run: (§1)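 At 10 or 5 uM, as set by the library, and 0.1% DMSO final, compounds were applied for 48 h to five cancer lines and one healthy fibroblast line. Stained cells were imaged confocally at 20X in 9 fields per well, and Harmony extracted 77 features scored as signed Kolmogorov-Smirnov statistics against vehicle wells on the same plate. Profiles underwent plate-position correction, correlation weighting and replicate averaging at the top dose. Phenoactivity is the Euclidean distance from each such profile to the median vehicle profile.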
# A549 = tested on: A549
# How it was run: as §1
# DU145 = tested on: DU145
# How it was run: as §1
# FB = tested on: FB
# How it was run: as §1
# HEPG2 = tested on: HEPG2
# How it was run: as §1
# OVCAR4 = tested on: OVCAR4
# How it was run: as §1
SMILES,Euclidean distance (786-O),Euclidean distance (A549),Euclidean distance (DU145),Euclidean distance (FB),Euclidean distance (HEPG2),Euclidean distance (OVCAR4)
CC(=O)OC(C)C[N+](C)(C)C (stereo not drawn) [Methacholine chloride],0.977,1.02,1.24,0.67,0.576,1.45
Clc1ccccc1C(c1ccccc1)(c1ccccc1)n1ccnc1 [Clotrimazole],2.01,1.31,1.38,1.42,1.76,1.64
COc1cc(OC)cc(N(CCNC(C)C)c2ccc3ncc(-c4cnn(C)c4)nc3c2)c1,3.65,3.46,2.34,4.29,3.36,3.1
C[C@H](Nc1ncnc2[nH]cnc12)c1cc2ccc(F)cc2nc1-c1ccccn1,0.651,0.745,1.41,1.61,1.01,1.19
O=C(N/N=C/c1ccc([N+](=O)[O-])o1)c1ccc(O)cc1 [Nifuroxazide],1.64,1.52,0.846,1.33,2.82,1.2
CO[C@@H](C)Cn1c(=O)n(C)c2cnc3ccc(-c4cncc(C(C)(C)O)c4)cc3c21,3.52,4.06,2.18,4.79,2.61,3.29
COc1ccc(CNc2nc(N3CCC[C@H]3CO)ncc2C(=O)NCc2ncccn2)cc1Cl [Avanafil],1.22,0.789,1.12,0.94,0.764,1.44
O=c1sn(-c2cccc3ccccc23)c(=O)n1Cc1ccccc1 [Tideglusib],0.967,0.321,0.768,0.656,0.456,1.14
Cc1cc(C(C)(C)C)c(O)c(C)c1CC1=NCCN1 [Oxymetazoline HCl],1.3,0.82,0.75,1.1,1.88,0.83
COCCCOc1ccnc(C[S+]([O-])c2nc3ccccc3[nH]2)c1C (stereo not drawn) [Rabeprazole],1.5,0.662,0.942,1.03,1.49,0.928
CCN(CC)CC(=O)Nc1c(C)cccc1C [Lidocaine],1.65,0.785,1.51,0.913,0.435,1.11
CN1CCN(Cc2ccc(Nc3ncc(Cl)c(Nc4ccccc4S(=O)(=O)N(C)C)n3)cc2)CC1,3.04,3.57,3.22,2.93,2.81,3.88
COC(=O)Nc1ccc(-c2nc(N3CCOCC3)c3cnn(C4CCN(C(=O)OC)CC4)c3n2)cc1,1.52,2.8,1.17,2.27,1.92,4
CO[C@H]1C[C@@H]2CC[C@@H](C)[C@@](O)(O2)C(=O)C(=O)N2CCCC[C@H]2C(=O)O[C@H]([C@H](C)C[C@@H]2CC[C@@H](OCCO)[C@H](OC)C2)CC(=O)[C@H](C)/C=C(\C)[C@@H](O)[C@@H](OC)C(=O)[C@H](C)C[C@H](C)/C=C/C=C/C=C/1C [Everolimus (RAD001)],2.45,1.83,2.74,3.19,1.73,1.9
CCOC(=O)N1CCC(=C2c3ccc(Cl)cc3CCc3cccnc32)CC1 [Loratadine],1.17,1.34,0.839,1.05,1.48,1.1
c1ccc2c(c1)CCCC2C1=NCCN1 (stereo not drawn) [Tetryzoline],1.41,0.369,0.804,1.09,0.572,0.896
CC(C)c1c(C(=O)Nc2ccccc2)c(-c2ccccc2)c(-c2ccc(F)cc2)n1CC[C@@H](O)C[C@@H](O)CC(=O)O [Atorvastatin Calcium],2.68,1.33,1.15,3.05,2.23,1.8
CC[C@H](CO)Nc1nc(NCc2ccccc2)c2ncn(C(C)C)c2n1 [Roscovitine (Seliciclib.CYC202)],2.13,2.16,1.28,1.32,1.82,1.84
CCCCc1ncc(/C=C(\Cc2cccs2)C(=O)O)n1Cc1ccc(C(=O)O)cc1 [Eprosartan Mesylate],0.683,0.706,1.64,0.647,1.3,1.44
CCNC(=O)[C@@H]1CCCN1C(=O)[C@H](CCCNC(=N)N)NC(=O)[C@H](CC(C)C)NC(=O)[C@@H](CC(C)C)NC(=O)[C@H](Cc1ccc(O)cc1)NC(=O)[C@H](CO)NC(=O)[C@H](Cc1c[nH]c2ccccc12)NC(=O)[C@H](Cc1c[nH]cn1)NC(=O)[C@@H]1CCC(=O)N1 [Leuprorelin Acetate],1.85,1,1.17,0.933,0.582,0.958
CN(C)C(=O)c1ccc(S(=O)(=O)c2ccc(NC(=O)[C@@](C)(O)C(F)(F)F)c(Cl)c2)cc1,0.701,1.81,0.801,0.955,2,0.57
COC(=O)c1cc(OC)c2c(c1-c1c(CO)cc(OC)c3c1OCO3)OCO2 [Bicyclol],1.47,0.509,2.55,0.898,1.1,1.06
CCN1CCN(c2ccc(Nc3cc(N(C)C(=O)Nc4c(Cl)c(OC)cc(OC)c4Cl)ncn3)cc2)CC1 [BGJ398 (NVP-BGJ398|Infigratinib)],3.87,4,2.87,3.62,2.39,4.1
CCCc1ncc(C[n+]2ccccc2C)c(N)n1 [Amprolium HCl],1.47,0.883,1.08,1.27,0.679,1.39
COc1cc(Nc2ncc(F)c(Nc3ccc4c(n3)NC(=O)C(C)(C)O4)n2)cc(OC)c1OC [R406 (free base)],2.36,3.53,3.18,2.76,1.99,2.41
CCCN(CCc1cccs1)[C@H]1CCc2c(O)cccc2C1 [Rotigotine],0.962,0.896,0.662,0.9,0.437,0.97
O=C(O)c1ccc(Nc2ncc3c(n2)-c2ccc(Cl)cc2C(c2c(F)cccc2F)=NC3)cc1,2.83,3.8,2.7,2.34,3.27,3.07
O=C(Nc1nc(-c2cc(Cl)cs2)c(N2CCN(C3CCCCC3)CC2)s1)c1cnc(N2CCC(C(=O)O)CC2)c(Cl)c1 [Avatrombopag],1.81,0.802,1.84,0.858,1.41,1.05
